Measured values as given in PubChem BioAssay AID620 (Sanford-Burnham Center for Chemical Genomics, 2007).
Hit rate of the full screen: of about 87,000 compounds, about 360 (0.41%) were called active. The sample holds actives, similar compounds and a random draw of the others, so the mix is not that of the screen. Cut-off read from the data, not from the text of the source: active = cytotoxicity above about 50%; inactive = the rest.

Experiment: HT1080 cell viability loss – fluorescence readout (AID 620);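 note: cells exposed to compound overnight then 4 h with Alamar Blue; 0% = vehicle DMSO and 100% = killing control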
Settings: at 10 µM, stronger effect = higher value

SMILES | cytotoxicity
Nc1ccc(C(=O)N2CCCC2)cc1 | 13% (inactive)
Fc1ccc2[nH]c3c(N4CCN(c5ccccc5)CC4)ncnc3c2c1 | -4.2% (inactive)
CCc1ccccc1NC(=O)CN(C)Cc1nc(N)nc(Nc2ccccc2C)n1 | -1% (inactive)
Cc1cc(N)n(-c2ncnc3scc(-c4ccc(Cl)cc4)c23)n1 | 7.2% (inactive)
O=C(c1cccs1)N(Cc1ccco1)Cc1cc2ccccc2[nH]c1=O | -4.8% (inactive)
O=C(NCc1csc(-c2ccccc2)n1)c1ccco1 | -1.4% (inactive)
COC(=O)[C@@H]1C[C@H]2CC[C@H](O)C[C@H]2N1Cc1ccc(-c2ccccc2)cc1 | 68.8% (active)
Cc1noc(C)c1COc1ccc(C(=O)OCC(=O)N2CC(=O)Nc3ccccc32)cc1 | -12.1% (inactive)
CCOc1ccc(Br)cc1S(=O)(=O)Nc1ccccc1N1CCOCC1 | 4.5% (inactive)
CN(C)CCNS(=O)(=O)c1ccc(Cl)cc1 | -7.5% (inactive)
Cc1c(NC(=O)CSc2nc3ccccc3n2C)c(=O)n(-c2ccccc2)n1C | 2.7% (inactive)
CCN(CC)c1nc(N)nc(NS(=O)(=O)c2ccc(Cl)cc2)n1 | 51.4% (active)
COc1ccc(NC(=O)Cn2nnc(C(=O)NCc3ccco3)c2N)c(OC)c1 | -0.4% (inactive)
CC(C)C1N=C2c3ccccc3N=C(SCc3cc(=O)n4ccccc4n3)N2C1=O (stereo not drawn) | 2.9% (inactive)
Fc1ccc(N2CCN(c3nc(-c4ccco4)cc(C(F)(F)F)n3)CC2)cc1 | -8.6% (inactive)
CCc1nnc(NC(=O)CSc2nccn2-c2cccc(C)c2C)s1 | -9.5% (inactive)
COC(=O)c1ccccc1NC(=O)CSc1nc(-c2ccco2)cc(C(F)(F)F)n1 | 52.3% (active)
COc1ccc(C(=O)N2CCc3cc(OC)c(OC)cc3C2)cc1OC | -5.5% (inactive)
CCOc1ccc(N2C(=O)CSC23CCCCC3)cc1 | -10.8% (inactive)
O=S(=O)(Nc1nnc(-c2ccccc2)s1)c1ccc(Cl)cc1 | 5.7% (inactive)
COc1ccc(OC)c(NC(=O)c2[nH]c(C)c(C(C)=O)c2C)c1 | 11.3% (inactive)
COc1ccc2c(c1)C(C1=C(O)CC(C)(C)CC1=O)C1=C(CC(C)(C)CC1=O)O2 (stereo not drawn) | 10.3% (inactive)
Cn1c(Cn2nnc3ccccc32)nnc1SCC(=O)NCc1ccc2c(c1)OCO2 | -4.4% (inactive)
COc1cccc(N2CCN(c3ncnc4c3[nH]c3ccccc34)CC2C)c1 (stereo not drawn) | -3% (inactive)
CCOCCCNC(=O)C1CCN(S(=O)(=O)N2CCCCC2)CC1 | 1.1% (inactive)
CN(C)c1ccc(-c2nn3c(-c4ccc(Cl)cc4Cl)nnc3s2)cc1 | 52.2% (active)

SMILES | cytotoxicity
O=C1CCc2cc(S(=O)(=O)N3CCCC3C(=O)N3CCN(c4ccccc4)CC3)ccc2N1 (stereo not drawn) | -3.8% (inactive)
CCOC(=O)COc1cccc2c(=O)n(CC(=O)NCc3ccc4c(c3)OCO4)ccc12 | 13.3% (inactive)
Nc1ccc2c(c1)C(=O)C(=O)c1ccccc1-2 | 92.7% (active)
Cn1nc(-c2ccc(Cl)cc2)nc2c(=O)n(C)c(=O)nc1-2 | 51% (active)
Cc1ccc(-c2csc3ncnc(NCCN4CCOCC4)c23)cc1 | -10.9% (inactive)
CCN1C(=O)/C(=C2\C=Cc3ccccc3N2CC)OC1=S | 5.1% (inactive)
CCOC(=O)c1[nH]c(C)c(C(=O)Nc2ccc(C)c(Cl)c2)c1C | 22.7% (inactive)
COc1cc(/C=N/Nc2nc3ccccc3o2)cc(OC)c1O | 17.8% (inactive)
CCOc1ccccc1NC(=O)Cn1nnc(C(=O)NCc2ccco2)c1N | 56.8% (active)
COC(=O)c1ccccc1NC1=C/C(=N\S(=O)(=O)c2cccs2)c2ccccc2C1=O | -53% (inactive)
COC(=O)c1ccc(C(=O)OC)c(NC(=O)CSc2nc(-c3ccco3)cc(C(F)(F)F)n2)c1 | 5.6% (inactive)
O=C(Nc1ccc2nc(-c3ccccc3)[nH]c2c1)c1cccs1 | 56.7% (active)
Cn1c(=NC(=O)CCl)sc2ccccc21 | 98.2% (active)
COc1ccc(S(=O)(=O)N2N=C(C)Oc3ccccc3C2=O)cc1 | 60.3% (active)
CC(C)CCn1c(N)c(S(=O)(=O)c2cccs2)c2nc3ccccc3nc21 | 57% (active)
C=C(C)CSc1nc(C)c(Cc2ccccc2)c(=O)[nH]1 | -0.4% (inactive)
CCc1ccc(NC(=O)c2ccccc2NC(=O)C2CCCO2)cc1 (stereo not drawn) | -5.7% (inactive)
Cc1ccsc1C1NC(=O)c2ccccc2N1 (stereo not drawn) | 7.3% (inactive)
c1ccc2c(c1)c1c3n2CCNC3CCC1 (stereo not drawn) | -2.4% (inactive)
Cc1ccc2[nH]c(=O)c(CN(Cc3ccco3)C(=O)c3cccs3)cc2c1 | 4.9% (inactive)
Cc1noc(C)c1CSc1nnc(-c2ccccc2)n1Cc1ccco1 | 2.6% (inactive)
CCCc1nc2sc3ccccc3c(=O)c2c(=O)n1Cc1ccco1 | 21% (inactive)
O=C1OC(Nc2nccs2)c2ccccc21 (stereo not drawn) | 19.8% (inactive)
CCSc1nnc(-c2ccc(S(=O)(=O)N3CCOCC3)cc2)n1CC1CCCO1 (stereo not drawn) | -1.1% (inactive)
CCNC(=O)COc1ccc(S(=O)(=O)Nc2ccccc2)cc1 | 2.5% (inactive)
Clc1ccccc1-c1nnc2sc(-c3ccncc3)nn12 | -1.3% (inactive)

SMILES | cytotoxicity
CCOc1ccccc1C(=O)N1CCN(c2cccc(Cl)c2)CC1 | 50.8% (active)
CCSc1nnc(NC(=O)c2cccs2)s1 | -4.1% (inactive)
Clc1ccc(C2=Nn3c(nnc3-c3n[nH]c4c3CCC4)SC2)cc1 | 6.1% (inactive)
Cn1c2ccccc2c2cc(C(=O)O)ccc21 | 6.9% (inactive)
COc1ccc(-c2cc(-c3cccs3)c(C#N)c(SCC(=O)NCc3ccco3)n2)cc1 | 55.1% (active)
O=C(CN(c1ccccc1F)S(=O)(=O)c1ccccc1)NC1CCCCCC1 | -8.6% (inactive)
CNC(=O)CSc1nc2nc(C)cc(C)n2n1 | 16.5% (inactive)
CN1CCN(CCCN2c3ccccc3Sc3ccc(C(F)(F)F)cc32)CC1 | 7.7% (inactive)
c1ccc(Nc2ccccn2)cc1 | -6.8% (inactive)
COCCNc1nnc(SCC(=O)c2ccc3c(c2)OCO3)s1 | 1.3% (inactive)
O=C1c2ccccc2C(=O)c2c1oc(C(F)(F)F)c2C(=O)c1ccccc1 | -1.6% (inactive)
O=C(c1ccco1)N1CCCC(c2nc(-c3ccc(S(=O)(=O)NCc4ccccc4)cc3)no2)C1 (stereo not drawn) | -1.4% (inactive)
Cc1ccc(Nc2cc(C)nn2-c2nc(C)cc(=O)[nH]2)cc1 | 65.9% (active)
O=S(=O)(O/N=C1\CCCc2ccccc21)c1ccccc1 | 21.4% (inactive)
COc1cc(C)c(C(C)C)cc1S(=O)(=O)n1ccnc1 | -1.7% (inactive)
COc1cc(OC)cc(-c2nnc(SCC(=O)N3CCCC3)o2)c1 | 9% (inactive)
CSc1cc(-c2ccccc2)n(Cc2c(Cl)cccc2Cl)c(=O)c1C#N | 58.7% (active)
CCC(=O)N1c2ccccc2NC2=C(C(=O)CCC2)C1c1cccnc1 (stereo not drawn) | -7% (inactive)
Nc1c(C(=O)NCc2ccccc2)nnn1Cc1ccc(F)cc1 | 1.7% (inactive)
CCCCCCC(C)n1[nH]c(=O)c2c(C)cc(=O)[nH]c21 (stereo not drawn) | -5% (inactive)
CCCS(=O)(=O)C(=C(Nc1ccc(OC)cc1)Nc1ccc(OC)cc1)S(=O)(=O)CCC | 7.4% (inactive)
COc1ccc(C(=O)n2nc(-c3ccco3)nc2N)cc1 | 25.6% (inactive)
COc1ccc(CC(=O)c2ccccc2C(=O)O)cc1 | -0.2% (inactive)
CCCCCCSc1cc(C)nc2ncnn12 | -4.5% (inactive)
O=S(=O)(C/C(=C/CO)S(=O)(=O)c1ccccc1)c1ccccc1 | 51.2% (active)
CC1(C)OC(=O)N(c2ccccc2)C12C=Cc1cc(Br)ccc1O2 (stereo not drawn) | -10.5% (inactive)

SMILES | cytotoxicity
O=C(COC(=O)c1ccccc1)NCc1ccco1 | 6.9% (inactive)
COC(=O)C(C(C)=O)C1=C/C(=N\S(=O)(=O)c2ccc(C)cc2)c2ccccc2C1=O (stereo not drawn) | -13% (inactive)
Cc1ccc(Oc2cc(-n3nc(C)cc3C)ncn2)cc1 | -3.6% (inactive)
Cc1nc2ccc(C(=O)c3ccccc3)cc2[nH]1 | -6.6% (inactive)
CC1CC(=O)N(CC(=O)N2CCCC2)c2ccccc2S1 (stereo not drawn) | 1.5% (inactive)
CCN(CC)CCNC(=O)c1c(O)c2c([nH]c1=O)CCCC2 | 0.6% (inactive)
Cc1ccc(NC2=C/C(=N\S(=O)(=O)c3cccs3)c3ccccc3C2=O)c(C)c1 | 61.6% (active)
Cc1nn(C)cc1C1C2=C(CC(C)(C)CC2=O)OC2=C1C(=O)CC(C)(C)C2 | 14.2% (inactive)
CC12CCC(C(=O)N3CCCCC3)(CC1=O)C2(C)C (stereo not drawn) | -0.3% (inactive)
Nc1nonc1C(=O)NCCNCc1ccccc1OCc1ccccc1F | 0.5% (inactive)
COc1cccc(CNC(=O)c2cc3ccccn3n2)c1 | 0% (inactive)
CCCCN(C)Cc1c(O)ccc2c(-c3ccccc3)cc(=O)oc12 | 11.9% (inactive)
COc1ccc(OCC(=O)Nc2nc3ccccc3[nH]2)cc1 | -8.8% (inactive)
Nc1[nH]c(=S)[nH]c(=O)c1-c1ccccc1 | -5% (inactive)
O=C(NCCCN1CCCC1=O)c1cccs1 | 1.9% (inactive)
CCSc1nnc(NC(=O)COc2ccccc2)s1 | -5% (inactive)
C(=C\c1ccccc1)/CSc1nnc(-c2ccncc2)n1Cc1ccco1 | -2.1% (inactive)
O=c1c2cc(Br)ccc2nc2n1CCCCC2 | -8.5% (inactive)
CCc1ccc(C2(O)CC(C(F)(F)F)=NN2C(=O)Cc2ccc([N+](=O)[O-])cc2)cc1 (stereo not drawn) | 2.2% (inactive)
O=C(CSc1ncn[nH]1)Nc1ccccc1Sc1ccc(Cl)cc1 | 41.7% (inactive)
CCNC(=O)c1ccccc1-c1nc(-c2ccccc2Cl)no1 | -5.2% (inactive)
Fc1ccc(C2C3=C(Nc4ncnn42)c2ccccc2OC3c2ccncc2)cc1 (stereo not drawn) | 14.5% (inactive)
CCC(C)NC(=O)CNS(=O)(=O)c1ccc(C)cc1 (stereo not drawn) | 1.4% (inactive)
Cc1cc(C)c(C#N)c(SCC(=O)Nc2ccc3c(c2)OCO3)n1 | -1.7% (inactive)
CCOC(=O)c1c(C)oc2cc3c(C(=O)OCC)c(C)oc3cc12 | -0.1% (inactive)
